Measured values from PubChem BioAssay (Tox21).
Inconclusive results are not listed. Unmarked numbers belong to inactive results. The source made the active and inactive calls. Calls come from the whole dose curve.
% is set by controls: 0 for no effect and ±100 for the full control effect.

Assay: qHTS assay to identify small molecule agonists or antagonists of the thyroid stimulating hormone receptor (TSHR) signaling pathway - wild type cell line counter screen (AID 1259384)
Conditions: HEK293 wild type, cAMP HTRF counter-screen, stronger effect = higher value; series mostly up to 92.4 µM
Text: U.S. Tox21 Program National Center for Advancing Translational Sciences [NCATS] NIH Chemical Genomics Center [NCGC] U.S. Environmental Protection Agency [EPA] National Institutes of Environmental Health Sciences [NIEHS] National Toxicology Program [NTP] U.S. Food and Drug Administration [FDA] Tox21 Assay Overview: TSHR is the receptor for thyrotropin (thyroid stimulating hormone or TSH), a member of the glycoprotein hormone family. TSH is released by the anterior pituitary gland and is the main regulator of thyroid gland growth and development. Upon binding circulating thyrotropin, a G-protein signal cascade activates adenylyl cyclase and […] cAMP concentration is increased. cAMP is a key second messenger involved extensively in cellular signal transduction pathways associated with the majority of G-protein coupled receptors (GPCRs). The activation of these GPCRs by neurotransmitters, lipids, nucleotides, peptides and hormones results in the activation or the inhibition of plasma membrane-bound adenylate cyclase through heterotrimeric G-proteins. A cell-based TSHR-Hek293 assay can be used to identify TSHR agonists. To eliminate the false positive compounds identified from screening a cell-based TSHR-Hek293 cell line, cAMP assay in a wild type Hek293 cells was used as a counter screening.
Tox21 Assay Protocol Summary: Hek293 cells (wild type) were dispensed at 800 cells/4 uL/well in 1536-well white plates using a Multidrop dispenser. After the assay plates were incubated at a 37 C/5% CO2 incubator for 18 hrs, 23 nL of compounds dissolved in DMSO, positive controls or DMSO only was transferred to the assay plate by a pin tool, followed by 1 ul medium containing Ro20-1724. After 30 min of incubation at room temperature, 2.5 ul/well of cAMP-d2 and 2.5 ul/well of anti-cAMP-cryptate were added respectively into the assay plates using a Flying Reagent Dispenser. The plates were incubated at room temperature for 1 hr. The fluorescence intensity in the plates was measured using an Envision plate reader. Each test compound was measured at 15 concentrations and in triplicates.
For `CCCCCCCCCCCCCCCl`, the outcome was “inactive”.
For `CC(C)c1ccc(NC(=O)N(C)C)cc1`, the outcome was “inactive”.
With `CC(C)(C)CC(C)(C)c1ccc(O)cc1` the outcome was “inactive”.
In the case of `C=CC(C)(CCC=C(C)C)OC(=O)c1ccccc1N` (stereo not given), the outcome is reported as “inactive”.
In the case of `Nc1c(Br)cc(Br)c2c1C(=O)c1ccccc1C2=O`, the cAMP activity change is reported as 2.44% [at 18.9 µM].
In the case of `NC(=O)CF`, the outcome is reported as “inactive”.
With `CCc1ccccc1N` the outcome was “inactive”.
For `CCCCC#N`, the outcome was “inactive”.
With `COc1ccc2c(c1OC)C(=O)O[C@H]2[C@@H]1c2cc3c(cc2CCN1C)OCO3` the outcome was “inactive”.
For `SCc1ccccc1`, the outcome was “inactive”.
With `CN1C[C@H](C(=O)N[C@]2(C)O[C@@]3(O)[C@@H]4CCCN4C(=O)[C@H](Cc4ccccc4)N3C2=O)C=C2c3cccc4[nH]cc(c34)C[C@H]21` the outcome was “inactive”.
In the case of `C[C@@H]1C[C@@H]([C@H](O)CC2CC(=O)NC(=O)C2)C(=O)[C@@H](C)C1`, the outcome is reported as “inactive”.
For `Oc1cccc(Cl)c1`, the outcome was “inactive”.
In the case of `COC1CC(=C(c2cccs2)c2cccs2)C[N+](C)(C)C1` (stereo not given), the outcome is reported as “inactive”.
For `c1ccc2c(c1)-c1cccc3cccc-2c13`, the outcome was “inactive”.
In the case of `NNCCO`, the outcome is reported as “inactive”.
With `CN(C)N` the outcome was “inactive”.
With `N#CC1(N=NC2(C#N)CCCCC2)CCCCC1` the outcome was “inactive”.
For `C=C(Cl)Cl`, the outcome was “inactive”.
With `Cc1nnc(-c2ccccc2)c(=O)n1N` the outcome was “inactive”.
In the case of `CN1C(=O)CN=C(c2ccccc2)c2cc([N+](=O)[O-])ccc21`, the outcome is reported as “inactive”.
In the case of `CC(Cc1ccccc1)NCc1ccccc1Cl` (stereo not given), the outcome is reported as “inactive”.
In the case of `FC(Cl)(Cl)C(F)(Cl)Cl`, the outcome is reported as “inactive”.
In the case of `CON(C)C(=O)Nc1ccc(Cl)cc1`, the outcome is reported as “inactive”.
For `C=CCSSCC=C`, the outcome was “inactive”.
In the case of `CCc1cnc(C2=NC(C)(C(C)C)C(=O)N2)c(C(=O)O)c1` (stereo not given), the outcome is reported as “inactive”.
With `CCOP(=O)(O)C(N)=O` the outcome was “inactive”.
In the case of `COP(=O)(OC)OC(Br)C(Cl)(Cl)Br` (stereo not given), the outcome is reported as “inactive”.
In the case of `CC(C)CCCCCCCOC(=O)c1ccccc1C(=O)OCCCCCCCC(C)C`, the outcome is reported as “inactive”.
With `COc1cc(CC#N)cc(OC)c1OC` the outcome was “inactive”.
In the case of `O=C(O)c1ccc(=O)[nH]c1`, the outcome is reported as “inactive”.
With `CC(C)[C@@H](C(=O)O[C@@H](C#N)c1cccc(Oc2ccccc2)c1)c1ccc(Cl)cc1` the outcome was “inactive”.
In the case of `C[N+]1(CCF)[C@@H]2CC[C@H]1CC(OC(=O)C(O)(c1ccccc1)c1ccccc1)C2` (stereo not given in full), the outcome is reported as “inactive”.
With `Nc1ccccc1C(=O)OCCc1ccccc1` the outcome was “inactive”.
For `O=C(O)C(F)(F)C(F)(F)C(F)(F)C(F)(F)C(F)(F)C(F)(F)C(F)(F)C(F)(F)F`, the outcome was “inactive”.
In the case of `O=C(O)COc1cc(Cl)c(Cl)cc1Cl`, the outcome is reported as “inactive”.
For `CCCCOC(=O)CCC(=O)OCCCC`, the outcome was “inactive”.
With `O=S(=O)(c1ccccc1)c1ccccc1` the outcome was “inactive”.
For `C[C@H]1[C@@H]2Cc3ccc(O)cc3[C@@]1(C)CCN2C`, the outcome was “inactive”.
For `CC(C)c1ccc(OP(=O)(Oc2ccc(C(C)C)cc2)Oc2ccc(C(C)C)cc2)cc1`, the outcome was “inactive”.
